Compounds with a hit are over-represented: about 2.2% of the library has one in this group of screens.
GC-A act: GC-A stimulated cGMP production enhancers – HEK293 GC-A cells, cGMP TR-FRET, EC30 ANP, primary screen | Atrial natriuretic peptide receptor 1 (Homo sapiens), P16066 | 0% at EC30 ANP, 100% saturating ANP | activation, % at 10 µM | 0.14% of 370,000 active | AID 1671463, 2021; in the data active = activation above about 40%
Rce1 inh: yeast Rce1p protease inhibitors, primary screen, biochemical, fluorescence, cell-free homogeneous; CAAX prenyl protease 2 (Saccharomyces cerevisiae (strain ATCC 204508 / S288c)), Q03530; yeast membranes, quenched prenylated peptide cleavage fluorescence; calls only; 0.27% of 290,000 active;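 active = fall in fluorescence gain of 50% or more versus controls, with final raw signal at or below 3038400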
PLC-beta3 inh: human PLC-beta3 inhibitors, primary screen, biochemical, fluorescence. Purified PLC-beta3, fluorogenic substrate. inhibition, % at 12.2 µM. 0.18% of 370,000 active; in the data active = inhibition above about 11%
GC-B act: human GC-B receptor activators, primary screen, HEK293 GC-B cells, cGMP TR-FRET, EC30 CNP; 0.11% of 370,000 active; activation, % at 10 µM; AID 1920062, 2024; Atrial natriuretic peptide receptor 2 (Homo sapiens), P20594; 0% at EC30 CNP, 100% saturating CNP;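 active = activation at 10 µM reaching about 35% in either raw or pattern-adjusted values, limit read from the data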
Target sequence (P20594 whole entry, looked up): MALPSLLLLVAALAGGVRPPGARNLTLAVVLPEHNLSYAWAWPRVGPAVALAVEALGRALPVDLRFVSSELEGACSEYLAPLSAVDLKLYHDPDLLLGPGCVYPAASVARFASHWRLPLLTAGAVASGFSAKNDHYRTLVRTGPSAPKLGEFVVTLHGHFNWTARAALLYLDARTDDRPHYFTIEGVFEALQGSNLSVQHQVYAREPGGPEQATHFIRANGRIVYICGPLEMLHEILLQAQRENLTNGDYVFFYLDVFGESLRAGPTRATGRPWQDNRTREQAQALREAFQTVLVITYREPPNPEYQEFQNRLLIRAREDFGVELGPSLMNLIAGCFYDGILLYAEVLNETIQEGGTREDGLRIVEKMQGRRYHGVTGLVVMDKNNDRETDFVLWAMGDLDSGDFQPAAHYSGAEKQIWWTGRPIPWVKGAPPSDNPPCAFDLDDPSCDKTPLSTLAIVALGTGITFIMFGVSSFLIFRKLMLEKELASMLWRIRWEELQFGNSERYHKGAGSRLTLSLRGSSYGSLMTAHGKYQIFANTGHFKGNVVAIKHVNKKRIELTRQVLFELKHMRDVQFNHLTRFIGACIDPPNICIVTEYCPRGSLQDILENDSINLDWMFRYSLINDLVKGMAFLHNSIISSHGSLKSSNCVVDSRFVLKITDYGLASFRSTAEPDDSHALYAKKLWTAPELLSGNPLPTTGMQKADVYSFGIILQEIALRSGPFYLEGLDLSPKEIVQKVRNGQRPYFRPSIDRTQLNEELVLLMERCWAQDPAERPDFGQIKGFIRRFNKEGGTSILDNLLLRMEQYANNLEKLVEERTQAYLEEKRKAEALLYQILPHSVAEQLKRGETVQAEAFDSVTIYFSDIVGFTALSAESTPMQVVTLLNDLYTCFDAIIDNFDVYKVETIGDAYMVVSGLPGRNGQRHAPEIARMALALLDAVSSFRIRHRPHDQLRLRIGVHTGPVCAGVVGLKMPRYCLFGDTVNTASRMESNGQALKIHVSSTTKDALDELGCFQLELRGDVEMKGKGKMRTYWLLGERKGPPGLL
PfM18AAP inh-1: PfM18AAP inhibitors, malaria aminopeptidase, primary screen, biochemical, QFRET, recombinant enzyme; H-Glu-NHMec fluorogenic cleavage; inhibition, % at 7.35 µM; 1.2% of 290,000 active; AID 1822, 2009;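 active = inhibition above the campaign mean inhibition over all tested compounds plus 3 SD, cut at about 28% in these data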
PLC-gamma1 inh: PLC-gamma1 enzyme inhibitors, primary screen, biochemical, fluorescence, purified enzyme; 1-phosphatidylinositol 4,5-bisphosphate phosphodiesterase gamma-1 (Homo sapiens), P19174; fluorogenic substrate; inhibition, % at 12.2 µM; 0.84% of 370,000 active; AID 720700, 2013; in the data active = inhibition above about 9.5%
PfM18AAP inh-2: PfM18AAP inhibitors, malaria aminopeptidase, confirmation, biochemical, QFRET, recombinant enzyme, triplicate; H-Glu-NHMec fluorogenic cleavage; inhibition, % at 7.35 µM; 28% of 2,400 active; shares compounds with PfM18AAP inh-1;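 active = mean inhibition over replicate wells above the hit cutoff set for the earlier primary screen, cut at about 29% in these data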
CTSL1 counter: cathepsin L1 inhibitors, retest, confirmation, counter-screen for PFM18AAP inhibitor project, biochemical, QFRET, triplicate; shares compounds with PfM18AAP inh-1; purified cathepsin L1, Z-Leu-Arg-MCA fluorescence; inhibition, % at 5.96 µM; 2,400 tested, under 10 active; AID 2178, 2009;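 active = average inhibition across replicates above the hit cutoff set in the earlier primary screen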
Hits are given with their value; 0 = inactive; - = not tested or not shown.

SMILES	GC-A act	Rce1 inh	PLC-beta3 inh	GC-B act	PfM18AAP inh-1	PLC-gamma1 inh	PfM18AAP inh-2	CTSL1 counter
O=C(NCCCc1ccccc1)[C@H](CO)NC1(C(=O)NCCc2c[nH]c3ccccc23)CCCCC1	0	-	0	0	-	0	-	-
O=C1/C(=C\c2ccc(O)c(O)c2)C(c2ccccc2)=NN1c1ccccc1	0	0	0	0	49.0	0	35.8	0
CCN1C(=O)N/C(=C/c2ccc(C)o2)C1=O	0	0	0	0	0	0	-	-
CCn1c(SCC(=O)c2ccc(O)c(O)c2)nnc1-c1ccccc1OC	0	0	0	0	42	0	0	0
Cc1cc(C)nc(NN2C(=O)/C(=C/c3ccc(O)cc3)SC2=S)n1	0	0	-	0	30.1	-	-	-
CCc1nnc(N/N=C/c2c(Cl)cccc2Cl)n1N	0	0	0	0	56	0	0	0
NC(=S)NNC(=O)Nc1ccc(Cl)c(Cl)c1	0	0	0	0	35	0	0	0
CN(CCO)c1ccc2c(c1)Oc1ccccc1CN(Cc1cn(Cc3ccc(C(F)(F)F)cc3)nn1)S2(=O)=O	0	-	0	0	-	0	-	-
O=c1[nH]n2c(=O)c3c([nH]c2c1N=Nc1cccc(Cl)c1)CCCC3	0	0	0	0	0	0	-	-
Nc1[nH]c(C(=O)c2ccccc2)c(-c2ccc(Cl)c(F)c2)c1C(=O)c1c[nH]c2ccccc12	0	-	0	0	-	0	-	-
O=C(Cn1nnc(-c2ccccc2)n1)Nc1ccccc1N1CCOCC1	0	0	0	0	0	0	-	-
N#C/C(=C\c1ccco1)C(=O)Nc1ccc(S(N)(=O)=O)cc1	0	0	0	0	0	0	-	-
O=C(CSc1nnc(-c2cccnc2)n1C1CCCCC1)NC1CCCCCC1	0	-	0	0	-	0	-	-
Cc1cc(C)cc(Nc2nc3ccccc3c(=O)[nH]2)c1	0	0	0	0	0	0	-	-
CCC(C)[C@H](N)c1cn([C@@H](CCCCN)C(=O)N2CCNCC2)nn1 (stereo partly drawn)	0	0	0	0	0	0	-	-
C/C(=C\C(=O)c1ccccc1)NNc1nc2ccccc2s1	0	-	0	0	0	0	-	-
O=C(Nc1ccc2c(c1)OCCO2)NC1(C(F)(F)F)Oc2ccccc2O1	0	0	0	0	59.2	0	0	0
Cc1cccc(NC(=O)NNC(=O)c2cc3occc3[nH]2)c1C	0	0	0	0	46.1	0	0	0
COc1cc(/C=N/N2CCN(Cc3ccc(C)cc3)CC2)cc(OC)c1O	0	0	0	0	47	0	0	0
COC(=O)[C@]12CCCCC=C1N(Cc1ccc(OC)cc1)C(=O)[C@@H]2CC(=O)NCc1cccs1	0	-	0	0	-	0	-	-
O=C(CSc1nnnn1-c1ccccc1)Nc1ccc(N2CCOCC2)cc1	0	0	0	0	0	0	-	-
COc1ccc(S(=O)(=O)Oc2ccc3ccccc3c2)cc1	0	0	0	0	0	0	-	-
CCOc1cc(C(=O)Nn2cnnc2)cc(OCC)c1OCC	0	0	0	0	35	0	0	0
O=C(NC1CCCCC1)C(c1ccc(O)c(O)c1)N(C(=O)Cn1nnc2ccccc21)c1cccc(O)c1 (stereo not drawn)	0	0	0	0	86	0	83	0
O=C(c1ccccc1)c1c[nH]c(C(=O)NNc2cccc(Cl)n2)c1	0	0	0	0	52	0	31	0
SMILES	GC-A act	Rce1 inh	PLC-beta3 inh	GC-B act	PfM18AAP inh-1	PLC-gamma1 inh	PfM18AAP inh-2	CTSL1 counter
Cc1cc(C(=O)NNC(=O)Nc2ccccc2)no1	0	0	0	0	0	0	-	-
C=CC[C@@H](CC(=O)N[C@@H](CO)Cc1ccccc1)C(=O)N[C@H](COC(=O)[C@@H](CC=C)CC(=O)OC(C)(C)C)Cc1ccccc1	0	-	0	0	-	0	-	-
CCN(CC)C(=O)CC[C@H]1CC[C@]2(CCCN(c3ccccc3)C2)O1	0	-	0	0	-	0	-	-
O=C(NCC(c1ccccc1)c1ccccc1)[C@H](Cc1ccccc1)NC1(C(=O)NC2CCCCC2)CCC1	0	-	0	0	-	0	-	-
N=c1c2c(ccn1CCCc1ccccc1)Oc1ccc3ccccc3c1C2c1ccccc1 (stereo not drawn)	0	-	0	0	-	0	-	-
C=CCN(C)CC#CCCCCl	0	-	0	0	-	0	-	-
CCOC(=O)CC[C@@]1(C(=O)OCC)C[C@@H](CC(=O)NCc2ccc(C)o2)C(=O)N2CCCC=C21	0	-	0	0	-	0	-	-
O=C1/C(=C/c2cccnc2)SC(=S)N1Nc1ccccc1	0	0	0	0	37	0	0	0
Cc1ccc2c(c1)-c1c(ssc1=S)C(C)(C)N2C(=O)c1ccco1	0	0	0	0	40	0	0	0
COc1cc(/C=C2\C(=O)N(c3ccc(NC(C)=O)cc3)N=C2c2ccccc2)ccc1O	0	0	0	0	0	0	-	-
Cc1cc(=O)n2[nH]cc(C(=O)O)c2n1	0	0	0	0	29.1	0	-	-
CCN(CC)C(=O)C1=C(C)N(Cc2ccc(F)cc2)C(=O)C(CC(=O)NC2CCCCC2)C1 (stereo not drawn)	0	-	0	0	-	0	-	-
Cc1ccc(S(=O)(=O)Nc2ccc(O)c3ncccc23)cc1	0	0	0	0	40	0	0	0
N#Cc1cc(-c2ccccc2)nc(NN)n1	0	0	0	0	42.6	0	30.6	0
CN1CCC2(CC1)N=C(c1ccc(F)cc1)C(=S)N2C(=O)c1ccccc1	0	0	0	0	33.3	0	0	0
COC(=O)c1ccc2nc(-c3ccccc3)c(Cc3cccc(F)c3)n2c1	0	-	0	0	-	0	-	-
CC(=O)NNc1nc2ccccc2s1	0	0	0	0	51	0	0	0
CC1C/C(=N/N2C(=O)CSC2=S)CC(C)(C)C1 (stereo not drawn)	0	-	0	0	38.0	0	0	0
S=c1nc(-c2ccccc2Cl)[nH][nH]1	0	0	0	0	49	0	0	0
CC1CC(C)CN(S(=O)(=O)c2ccc(NN)nc2)C1 (stereo not drawn)	0	0	0	0	45.9	0	33.4	0
NC(=O)CS(=O)(=O)c1ccc(Cl)cc1	0	0	0	0	40	0	0	0
CCn1c(-c2cc(-c3ccccc3)sc2N)n[nH]c1=S	0	0	0	0	41.0	0	0	0
CCOc1ccc(N(CC(=O)Nc2c(C)n(C)n(-c3ccccc3)c2=O)S(=O)(=O)c2ccc(C)c(C)c2)cc1	0	-	0	0	-	0	-	-
O=C(/C=C/c1ccccc1)n1cnnc1SC/C=C/c1ccccc1	0	0	0	0	41	0	0	0
CN(Cc1ccccc1)C(=O)OCc1cn(Cc2cc(F)cc(F)c2)nn1	0	-	0	0	-	0	-	-
O=C(Cn1cncn1)c1ccc(Cl)cc1	0	0	0	0	59.0	0	35.9	0
